From PubChem BioAssay
ADAM17 inh – ADAM17 inhibitors, primary screen, biochemical, QFRET | Disintegrin and metalloproteinase domain-containing protein 17 (Homo sapiens), P78536 | AID 720648, 2013 | inhibition, % at 6.95 µM | recombinant ADAM17, EDANS/DABCYL FRET peptide cleavage | 0.83% of 370,000 active;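 active = inhibition above the mean of compounds lying between control limits plus 3 SD, set per campaign, cut at about 8.5% in these data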
Target sequence (P78536 215-824 limits assumed): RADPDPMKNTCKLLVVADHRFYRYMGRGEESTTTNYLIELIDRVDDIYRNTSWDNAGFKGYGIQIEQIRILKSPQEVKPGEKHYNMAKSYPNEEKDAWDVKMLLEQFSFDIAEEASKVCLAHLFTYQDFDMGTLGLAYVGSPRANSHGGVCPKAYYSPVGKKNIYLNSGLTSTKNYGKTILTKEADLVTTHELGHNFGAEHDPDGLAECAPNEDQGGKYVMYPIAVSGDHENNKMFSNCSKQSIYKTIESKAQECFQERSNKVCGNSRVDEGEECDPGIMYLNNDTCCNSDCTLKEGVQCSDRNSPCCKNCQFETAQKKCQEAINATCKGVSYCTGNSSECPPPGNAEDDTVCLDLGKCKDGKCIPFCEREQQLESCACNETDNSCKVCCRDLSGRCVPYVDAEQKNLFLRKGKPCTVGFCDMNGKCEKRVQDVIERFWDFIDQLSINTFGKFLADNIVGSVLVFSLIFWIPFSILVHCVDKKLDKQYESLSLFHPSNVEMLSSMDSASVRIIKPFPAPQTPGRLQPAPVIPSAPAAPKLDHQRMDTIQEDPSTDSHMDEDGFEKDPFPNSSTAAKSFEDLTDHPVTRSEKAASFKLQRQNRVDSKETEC
GRIN3A LBD mod – binders of NR3A ligand-binding domain, primary screen, biophysical, differential scanning fluorimetry, uHTS. Glutamate receptor ionotropic, NMDA 3A (GRIN3A) ligand-binding domain. NR3A LBD differential scanning fluorimetry, Tm shift; 0% = protein alone, 100% = glycine-bound protein. Tm shift relative to glycine control, % at 25 µM. 2.5% of 340,000 active;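 active = melting temperature shift of at least 10% of the positive control shift, at one fixed dose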
rCAG RNA binder – binders of r(CAG) RNA repeats, primary screen, biochemical, fluorescence; inhibition, % at 3 µM; r(CAG) RNA repeat, TO-PRO-1 dye displacement fluorescence; 1.3% of 370,000 active; AID 651821, 2012;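 active = inhibition above the plate cutoff, the mean of all test compounds on that plate plus 3 SD, cut at about 35% in these data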;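 note: higher means more dye released from RNA so lower well fluorescence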
KLK7 zymogen act – proKLK7 zymogen activators, primary screen, biochemical, fluorescence intensity; purified proKLK7, EDANS-DABCYL substrate fluorescence; 100% is mature enzyme control, 0% vehicle; Kallikrein-7 (Homo sapiens), P49862; activation, % at 7 µM; 0.9% of 370,000 active;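 active = activation above the mean of all tested compounds plus 3 SD, computed per campaign excluding outliers beyond control limits, cut at about 13% in these data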
AHR act – AHR activators, primary screen, cell-based, luminescence, luciferase reporter, human; AHR-responsive luciferase reporter cells; activation, % at 5 µM; 2.5% of 320,000 active; AID 2796, 2010; in the data active = activation above about 47%
ADAM10 inh – human ADAM10 inhibitors, primary screen, biochemical, QFRET, HTS. Disintegrin and metalloproteinase domain-containing protein 10 (Homo sapiens), O14672. recombinant ADAM10, EDANS/DABCYL FRET peptide cleavage, 3 h. inhibition, % at 7 µM. 0.62% of 370,000 active. AID 720582, 2013;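 active = inhibition above a per-campaign cutoff equal to the mean of compounds falling between control-based bounds plus 3 SD, cut at about 20% in these data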
AHR act confirm – AHR activators, confirmation, cell-based, luminescence, luciferase reporter, human | activation, % at 9 µM | human cells, AHR-responsive luciferase reporter | 87% of 2,300 active | shares compounds with AHR act; in the data active = activation above about 49%;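 note: HepG2 hepatoma cells carrying a DRE-driven firefly luciferase reporter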
PXR act counter – human PXR activators, counter-screen for AHR activator project, cell-based, luciferase luminescence. shares compounds with AHR act. cell-based PXR reporter. activation, % at 11.6 µM. 88% of 2,300 active. AID 434939, 2010; in the data active = activation above about 11%;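 note: human hepatoma DPX-2 cells expressing full-length human PXR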
A number is an active result; i = inactive; nt = no result shown. Only some compounds are listed: those with a hit (about 7% of all), similar ones and a draw of the others.

SMILES | ADAM17 inh | GRIN3A LBD mod | rCAG RNA binder | KLK7 zymogen act | AHR act | ADAM10 inh | AHR act confirm | PXR act counter
O=C(CCc1ccccc1-c1ccccc1CCNC(=O)COCc1ccccc1)NCc1ccccc1 | i | nt | i | i | nt | i | nt | nt
C=c1[nH]cc(C(C)c2c(C)n(C)c3ccccc23)/c1=C/C (stereo not given) | i | nt | i | i | nt | i | nt | nt
CCCc1nc2c(C)cc(Br)cn2c1Cc1ccccc1OC | i | nt | i | i | nt | i | nt | nt
c1ccc(-c2nc3nc4ccccc4nc3n2Cc2ccco2)cc1 | i | i | i | i | 99 | i | 71 | 20
Cc1cc(=O)n(CC(=O)NC2CC2)c2c1c(C)nn2-c1ccccc1 | nt | i | nt | nt | 87.5 | nt | 83.8 | 77.1
O=C(OCC#CCSc1nnc(-c2ccc(Cl)cc2)o1)c1ccc(F)cc1 | i | nt | nt | nt | nt | i | nt | nt
O=C(Nc1nc2c(s1)COc1ccccc1-2)c1cccs1 | i | i | i | i | 129 | i | 129 | 16
O=C(NC(=S)N1CCCc2ccccc21)c1ccc(Br)cc1 | i | i | i | i | 88 | i | 84 | 20
Cc1nc2ccccn2c1C(=O)Nc1ccc(Cl)cc1 | i | i | i | i | 91 | i | 152 | 16
Cc1nn2c(-c3ccc(F)cc3)ccnc2c1Br | i | i | i | i | 82 | i | 109 | 25
O=C(Nc1ccccc1C(=O)N/N=C/c1ccncc1)c1ccccc1 | i | i | i | i | 101 | i | i | 37
CCOc1cc(/C=C2\C(=O)N(c3ccc(C(N)=O)cc3)N=C2C)ccc1OC(=O)c1cccs1 | nt | i | nt | nt | i | nt | nt | nt
Cn1ccs/c1=N\C(=O)Nc1cccc(C(F)(F)F)c1 | i | i | i | i | 106 | i | 111 | 60
CCOC(=O)N/N=C/c1cn(CCCOc2ccccc2)c2ccccc12 | i | i | i | i | 105 | i | 85 | 34
CCC(=O)Nc1cc(OC)c(NC(=O)c2ccccc2)cc1OC | i | i | i | i | 82 | i | 109 | nt
COC(=O)C1CN(Cc2cn(CCC3OCCO3)nn2)CCS(=O)(=O)N1Cc1ccc(OC)cc1 (stereo not given) | i | nt | i | i | nt | i | nt | nt
Cc1ccc(C)c(NC(=S)c2nc3ccccc3s2)c1 | i | i | i | i | 83 | i | 135 | 14
Cc1[nH][nH]c(=O)c1N=Nc1ccc(Br)c(Cl)c1 | i | i | i | i | 85 | i | 128 | 11
COc1ccc(C(=O)c2oc3ccccc3c2NC(C)=O)cc1 | i | i | i | i | 172.7 | i | 148.2 | 13.9
COC(=O)c1cc2nc(-c3ccccc3)cc(C)n2n1 | i | i | i | i | i | i | nt | nt
Cc1cc(=O)[nH]c2[nH][nH]c(=O)c12 | i | i | i | i | nt | i | nt | nt
Cc1ccc2[nH]c(O)c(N=Nc3nc4ccccc4s3)c2c1 | i | i | i | i | i | i | nt | nt
C=CCN1[C@H](C)COc2cc(N3CCCC3)ccc2S1(=O)=O | i | nt | i | i | nt | i | nt | nt
COc1ccccc1-c1sc2cc3c(cc2c1-c1ccc2c(c1)OCO2)OCO3 | i | i | i | i | 93 | i | 126 | 162
CN=C(Nc1ccc(Cl)cc1)c1ccc(C(F)(F)F)cc1 | i | i | i | i | 85 | i | 98 | 45
SMILES | ADAM17 inh | GRIN3A LBD mod | rCAG RNA binder | KLK7 zymogen act | AHR act | ADAM10 inh | AHR act confirm | PXR act counter
COc1ccc2cc3cc(C(=O)Nc4ccc(F)cc4)sc3nc2c1 | i | nt | nt | nt | nt | i | nt | nt
Cc1cc(NC(=O)CSc2nc3c([nH]c4ccccc43)c(=O)n2-c2ccccc2F)no1 | i | i | i | i | 90 | i | 70 | 164
O=C(COc1cccnc1[N+](=O)[O-])c1c[nH]c2ccccc12 | i | i | i | i | 87.3 | i | 107.7 | 15.6
COc1cccc(-c2ccc3c(c2)[C@@H]2C[C@H]4[C@@H](CN2CC3)[C@H](C)ON4C)c1 | i | nt | i | i | nt | i | nt | nt
O=Cc1cn(CCC(=O)O)nc1-c1cccc(Cl)c1 | i | i | i | i | i | i | nt | nt
Cc1cc(C)n2nc(-c3sccc3-n3cccc3)cc2n1 | i | 11 | i | i | 93 | i | 55 | 61
c1ccc(OCCOc2ncnc3sccc23)cc1 | i | i | i | i | 138 | i | 121 | 45
O=C1C=C(c2cccc(Br)c2)C[C@@H](c2ccc3c(c2)OCO3)C1 | i | i | i | i | 86.4 | i | 83.3 | 32.9
Cn1/c(=N\NC(=O)c2ccccc2Cl)sc2ccccc21 | i | i | i | i | 136 | i | 126 | 53
O=C(NC(=S)NCCc1ccccn1)c1ccccc1 | i | i | i | i | 99.9 | i | 62.3 | 12.2
C/C(=N\NC(=O)c1ccccc1-n1cccc1)C1CC1 | i | i | i | i | 98 | i | i | i
Fc1ccc(-c2cnn3c(-c4ccncc4)ccnc23)cc1 | i | i | i | i | 135 | i | i | 27
O=C(Nc1cccc(C(=O)O)c1)/C(=C\c1ccc2c(c1)OCO2)NC(=O)c1ccccc1 | i | i | i | i | i | i | nt | nt
Cc1ccc(S(=O)(=O)NN=C2CCC(C(C)(C)C)CC2)cc1[N+](=O)[O-] (stereo not given) | nt | i | nt | nt | i | nt | nt | nt
CC(=O)Nc1sc2c(c1-c1nc3ccccc3s1)CCN(C(C)C)C2 | nt | i | nt | nt | 172 | nt | 70 | nt
O=C(Nc1cccnc1)Nc1ccccc1Cl | i | i | i | i | i | i | nt | nt
CN1[C@@H](Cc2ccccc2)COc2cccc(N3CCCC3)c2S1(=O)=O | i | nt | i | i | nt | i | nt | nt
COc1ccc(-c2csc(NC(=O)c3ccc(N4C(=O)CCC4=O)cc3)n2)cc1 | i | i | i | i | i | i | nt | nt
Nc1c(C(=O)c2ccc(Cl)cc2)oc2ccccc12 | i | i | i | i | 113.3 | i | 169.0 | 16.4
O=C(/C=C(\Nc1cc(Cl)c(Cl)c(Cl)c1)c1ccccc1)c1ccccc1 | i | nt | i | i | nt | i | nt | nt
O=C(Nc1cc([N+](=O)[O-])ccc1Cl)c1ccc2c(c1)OCO2 | i | i | i | i | 106 | i | 100 | 23
